# Data taken from paper PMC7862700, “An all-to-all approach to the identification of sequence-specific readers for epigenetic DNA modifications on cytosine”.
# How the values were obtained:
# Test in all cases: DAPPL (digital affinity profiling via proximity ligation, sequencing); 10 mM Tris-HCl pH 7.5, 50 mM NaCl, 1 mM DTT, 4% glycerol, room temperature, 30 min; GST-TFs on glutathione beads, 16-mer random dsDNA library, 0.1% formaldehyde crosslink after washing; high values mean tight binding
# Details in all cases: protein: recombinant; tags: N-terminal GST; dsDNA, one strand shown
# FLI1 = target: T1, FLI1 (Homo sapiens, UniProt Q01543 1-452)
# T1 sequence: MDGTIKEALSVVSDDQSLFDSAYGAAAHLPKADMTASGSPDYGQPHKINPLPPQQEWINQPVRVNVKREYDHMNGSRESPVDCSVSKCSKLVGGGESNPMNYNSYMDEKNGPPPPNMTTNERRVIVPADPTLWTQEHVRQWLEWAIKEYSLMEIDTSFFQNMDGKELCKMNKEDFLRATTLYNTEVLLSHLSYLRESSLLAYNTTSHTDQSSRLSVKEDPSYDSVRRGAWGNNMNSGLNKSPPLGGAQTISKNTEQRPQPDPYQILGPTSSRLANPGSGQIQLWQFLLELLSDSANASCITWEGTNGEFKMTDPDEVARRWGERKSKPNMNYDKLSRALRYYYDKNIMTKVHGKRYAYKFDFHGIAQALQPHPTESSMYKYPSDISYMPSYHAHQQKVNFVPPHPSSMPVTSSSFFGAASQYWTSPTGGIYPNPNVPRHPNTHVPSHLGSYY
# Method in brief: (§1)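 Pools were built from human transcription factors expressed in yeast as GST fusions, captured on glutathione beads and DNA-barcoded, along with a tag-only sample. Incubation with 200 nmole of a 16-mer random double-stranded DNA library lasted 30 min at room temperature in Tris/NaCl/DTT/glycerol buffer, and was followed by washing, 0.1% formaldehyde crosslinking, proximity ligation, PCR amplification and Illumina NextSeq500 sequencing. Binding signal is the quotient of each hexamer's read frequency for a factor and its frequency for the tag-only sample.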
# ELK1 = target: T2, ELK1 (Homo sapiens, UniProt P19419 1-428)
# T2 sequence: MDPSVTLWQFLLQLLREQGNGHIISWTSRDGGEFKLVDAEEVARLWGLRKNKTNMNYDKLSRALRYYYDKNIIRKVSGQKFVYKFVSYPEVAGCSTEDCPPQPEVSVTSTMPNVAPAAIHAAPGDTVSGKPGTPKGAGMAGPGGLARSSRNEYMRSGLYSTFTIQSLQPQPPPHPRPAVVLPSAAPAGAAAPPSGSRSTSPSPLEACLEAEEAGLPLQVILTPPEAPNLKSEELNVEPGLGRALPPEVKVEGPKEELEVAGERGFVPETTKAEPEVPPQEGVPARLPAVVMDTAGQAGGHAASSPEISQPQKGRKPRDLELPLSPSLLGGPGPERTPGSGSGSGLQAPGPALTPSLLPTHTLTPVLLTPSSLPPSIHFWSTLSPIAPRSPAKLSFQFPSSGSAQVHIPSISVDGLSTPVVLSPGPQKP
# Method in brief: as §1
# GABPA = target: T3, GABPA (Homo sapiens, UniProt Q06546 1-454)
# T3 sequence: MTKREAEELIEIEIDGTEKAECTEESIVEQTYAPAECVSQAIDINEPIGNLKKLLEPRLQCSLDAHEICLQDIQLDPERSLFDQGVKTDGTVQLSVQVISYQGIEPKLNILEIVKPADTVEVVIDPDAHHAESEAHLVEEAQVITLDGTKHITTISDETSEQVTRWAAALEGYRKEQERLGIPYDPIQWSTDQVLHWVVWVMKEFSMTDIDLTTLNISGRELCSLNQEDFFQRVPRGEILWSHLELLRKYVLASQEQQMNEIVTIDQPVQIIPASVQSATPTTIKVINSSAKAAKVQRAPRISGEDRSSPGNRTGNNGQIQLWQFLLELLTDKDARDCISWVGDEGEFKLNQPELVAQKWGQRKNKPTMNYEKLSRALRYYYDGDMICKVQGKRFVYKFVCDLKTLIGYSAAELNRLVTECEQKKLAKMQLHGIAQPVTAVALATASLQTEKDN
# Method in brief: as §1
# ERG = target: T4, ERG (Homo sapiens, UniProt P11308 1-479)
# T4 sequence: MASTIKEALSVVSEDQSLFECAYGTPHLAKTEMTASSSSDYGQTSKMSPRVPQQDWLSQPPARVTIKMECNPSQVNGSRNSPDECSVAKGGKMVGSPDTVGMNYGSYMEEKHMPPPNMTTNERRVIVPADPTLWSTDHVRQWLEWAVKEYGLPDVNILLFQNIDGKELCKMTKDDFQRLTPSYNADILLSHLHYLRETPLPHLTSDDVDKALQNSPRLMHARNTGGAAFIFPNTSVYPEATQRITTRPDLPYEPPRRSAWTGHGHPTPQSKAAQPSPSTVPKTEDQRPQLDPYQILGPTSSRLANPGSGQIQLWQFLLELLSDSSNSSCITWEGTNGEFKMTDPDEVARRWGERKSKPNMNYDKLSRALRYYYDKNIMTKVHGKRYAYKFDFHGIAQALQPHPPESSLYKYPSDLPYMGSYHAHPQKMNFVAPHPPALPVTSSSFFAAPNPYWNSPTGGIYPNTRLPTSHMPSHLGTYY
# Method in brief: as §1
# ELF1 = ELF1 (Homo sapiens, UniProt P32519 1-619)
# Sequence of ELF1 (P32519 whole entry): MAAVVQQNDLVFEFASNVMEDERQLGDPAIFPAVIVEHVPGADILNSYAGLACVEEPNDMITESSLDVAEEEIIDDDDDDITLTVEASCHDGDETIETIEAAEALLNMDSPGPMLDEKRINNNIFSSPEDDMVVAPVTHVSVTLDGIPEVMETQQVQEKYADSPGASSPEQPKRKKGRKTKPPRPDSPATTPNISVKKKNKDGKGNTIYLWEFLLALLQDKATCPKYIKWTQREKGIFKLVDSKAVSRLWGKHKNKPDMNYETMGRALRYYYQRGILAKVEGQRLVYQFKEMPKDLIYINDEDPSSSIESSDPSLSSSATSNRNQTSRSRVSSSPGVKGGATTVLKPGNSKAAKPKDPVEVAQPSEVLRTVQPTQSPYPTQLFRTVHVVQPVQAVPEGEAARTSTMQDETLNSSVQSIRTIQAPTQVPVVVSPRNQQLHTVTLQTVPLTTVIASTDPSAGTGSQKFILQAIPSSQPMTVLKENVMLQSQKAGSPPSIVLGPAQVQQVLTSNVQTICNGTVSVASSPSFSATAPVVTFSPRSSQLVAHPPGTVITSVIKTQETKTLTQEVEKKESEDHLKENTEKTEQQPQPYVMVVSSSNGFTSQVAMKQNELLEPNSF
# Method in brief: as §1
# EHF = target: T5, EHF (Homo sapiens, UniProt Q9NZC4 1-300)
# T5 sequence: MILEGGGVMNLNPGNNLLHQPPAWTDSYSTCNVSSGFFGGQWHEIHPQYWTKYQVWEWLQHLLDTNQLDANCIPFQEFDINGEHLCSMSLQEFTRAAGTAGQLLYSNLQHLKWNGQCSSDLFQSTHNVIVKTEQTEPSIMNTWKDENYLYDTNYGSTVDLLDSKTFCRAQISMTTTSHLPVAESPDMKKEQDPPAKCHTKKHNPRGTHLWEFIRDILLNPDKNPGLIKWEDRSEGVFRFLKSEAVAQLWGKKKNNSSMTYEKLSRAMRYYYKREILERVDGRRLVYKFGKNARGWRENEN
# Method in brief: as §1
# SPI1 = SPI1 (Homo sapiens, UniProt P17947 1-270)
# Method in brief: as §1
# SPIB = SPIB (Homo sapiens, UniProt Q01892 1-262)
# Sequence of SPIB (Q01892 whole entry): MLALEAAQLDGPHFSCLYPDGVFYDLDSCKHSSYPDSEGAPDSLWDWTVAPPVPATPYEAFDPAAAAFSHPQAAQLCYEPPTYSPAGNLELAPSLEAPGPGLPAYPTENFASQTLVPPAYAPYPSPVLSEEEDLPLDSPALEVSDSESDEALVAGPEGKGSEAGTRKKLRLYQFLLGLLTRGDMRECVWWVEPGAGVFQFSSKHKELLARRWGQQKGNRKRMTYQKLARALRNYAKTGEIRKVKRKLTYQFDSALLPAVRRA
# Method in brief: as §1
# FEV = target: T6, FEV (Homo sapiens, UniProt Q99581 1-238)
# T6 sequence: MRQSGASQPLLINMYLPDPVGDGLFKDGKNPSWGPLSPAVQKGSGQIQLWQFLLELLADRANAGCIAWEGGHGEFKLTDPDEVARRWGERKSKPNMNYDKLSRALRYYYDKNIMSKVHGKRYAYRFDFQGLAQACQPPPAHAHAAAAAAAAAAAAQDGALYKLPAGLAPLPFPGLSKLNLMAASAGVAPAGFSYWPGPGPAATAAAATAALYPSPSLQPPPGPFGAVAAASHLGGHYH
# Method in brief: as §1
# ETV5 = ETV5 (Homo sapiens, UniProt P41161 1-510)
# Sequence of ETV5 (P41161 whole entry): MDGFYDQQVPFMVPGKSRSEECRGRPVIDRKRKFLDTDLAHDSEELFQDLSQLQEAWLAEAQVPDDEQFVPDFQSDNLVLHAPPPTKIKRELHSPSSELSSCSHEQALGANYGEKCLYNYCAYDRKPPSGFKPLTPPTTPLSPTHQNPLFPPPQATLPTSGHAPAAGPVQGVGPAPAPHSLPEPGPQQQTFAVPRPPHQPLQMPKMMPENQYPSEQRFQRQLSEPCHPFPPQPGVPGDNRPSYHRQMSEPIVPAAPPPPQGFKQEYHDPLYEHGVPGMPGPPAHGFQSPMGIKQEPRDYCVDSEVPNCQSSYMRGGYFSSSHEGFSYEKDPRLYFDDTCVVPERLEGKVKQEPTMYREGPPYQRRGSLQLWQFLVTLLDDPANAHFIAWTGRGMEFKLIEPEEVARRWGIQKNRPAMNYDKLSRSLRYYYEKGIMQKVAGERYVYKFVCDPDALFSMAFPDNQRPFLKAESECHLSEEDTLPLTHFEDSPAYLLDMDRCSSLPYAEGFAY
# Method in brief: as §1
# ELF4 = ELF4 (Homo sapiens, UniProt Q99607 1-663)
# Sequence of ELF4 (Q99607 whole entry): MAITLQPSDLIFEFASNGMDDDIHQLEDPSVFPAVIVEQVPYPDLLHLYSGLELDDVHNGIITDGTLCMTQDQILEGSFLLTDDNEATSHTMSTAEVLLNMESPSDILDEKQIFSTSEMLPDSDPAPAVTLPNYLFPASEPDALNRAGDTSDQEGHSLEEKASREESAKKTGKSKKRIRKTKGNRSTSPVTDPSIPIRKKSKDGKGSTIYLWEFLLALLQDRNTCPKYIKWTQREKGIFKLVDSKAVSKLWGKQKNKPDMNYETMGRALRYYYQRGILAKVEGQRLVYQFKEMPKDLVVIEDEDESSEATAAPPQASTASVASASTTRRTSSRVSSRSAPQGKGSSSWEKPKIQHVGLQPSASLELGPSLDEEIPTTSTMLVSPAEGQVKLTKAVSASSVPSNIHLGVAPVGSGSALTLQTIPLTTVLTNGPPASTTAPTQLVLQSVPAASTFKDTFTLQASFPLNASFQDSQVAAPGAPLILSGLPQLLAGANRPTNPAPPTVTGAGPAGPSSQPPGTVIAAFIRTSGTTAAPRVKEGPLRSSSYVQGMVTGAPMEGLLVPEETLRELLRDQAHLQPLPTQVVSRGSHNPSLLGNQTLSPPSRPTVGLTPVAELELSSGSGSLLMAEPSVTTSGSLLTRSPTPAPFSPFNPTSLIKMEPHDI
# Method in brief: as §1
# ELF3 = target: T7, ELF3 (Homo sapiens, UniProt P78545 1-371)
# T7 sequence: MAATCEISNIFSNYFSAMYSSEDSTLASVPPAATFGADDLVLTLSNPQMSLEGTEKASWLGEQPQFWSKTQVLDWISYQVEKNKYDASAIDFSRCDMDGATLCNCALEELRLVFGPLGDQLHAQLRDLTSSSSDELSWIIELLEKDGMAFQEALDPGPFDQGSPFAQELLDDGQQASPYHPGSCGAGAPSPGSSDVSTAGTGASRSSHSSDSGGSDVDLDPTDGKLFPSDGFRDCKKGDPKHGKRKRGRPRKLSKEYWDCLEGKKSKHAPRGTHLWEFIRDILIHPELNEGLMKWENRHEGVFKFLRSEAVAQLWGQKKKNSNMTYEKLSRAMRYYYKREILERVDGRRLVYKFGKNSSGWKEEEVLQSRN
# Method in brief: as §1
# ETV1 = ETV1 (Homo sapiens, UniProt P50549 1-477)
# Sequence of ETV1 (P50549 whole entry): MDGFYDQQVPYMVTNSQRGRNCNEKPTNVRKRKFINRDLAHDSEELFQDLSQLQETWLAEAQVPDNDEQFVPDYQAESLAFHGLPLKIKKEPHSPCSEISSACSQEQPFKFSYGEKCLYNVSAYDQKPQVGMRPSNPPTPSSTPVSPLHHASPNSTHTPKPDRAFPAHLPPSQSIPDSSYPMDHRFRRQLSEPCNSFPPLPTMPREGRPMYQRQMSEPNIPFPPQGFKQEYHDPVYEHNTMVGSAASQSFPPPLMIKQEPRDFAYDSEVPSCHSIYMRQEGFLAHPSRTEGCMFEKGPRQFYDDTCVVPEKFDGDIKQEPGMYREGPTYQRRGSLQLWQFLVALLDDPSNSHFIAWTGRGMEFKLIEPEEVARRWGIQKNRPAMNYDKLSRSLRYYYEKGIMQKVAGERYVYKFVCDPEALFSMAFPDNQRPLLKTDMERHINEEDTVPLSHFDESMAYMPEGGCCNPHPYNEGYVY
# Method in brief: as §1
# ERF = target: T8, ERF (Homo sapiens, UniProt P50548 1-548)
# T8 sequence: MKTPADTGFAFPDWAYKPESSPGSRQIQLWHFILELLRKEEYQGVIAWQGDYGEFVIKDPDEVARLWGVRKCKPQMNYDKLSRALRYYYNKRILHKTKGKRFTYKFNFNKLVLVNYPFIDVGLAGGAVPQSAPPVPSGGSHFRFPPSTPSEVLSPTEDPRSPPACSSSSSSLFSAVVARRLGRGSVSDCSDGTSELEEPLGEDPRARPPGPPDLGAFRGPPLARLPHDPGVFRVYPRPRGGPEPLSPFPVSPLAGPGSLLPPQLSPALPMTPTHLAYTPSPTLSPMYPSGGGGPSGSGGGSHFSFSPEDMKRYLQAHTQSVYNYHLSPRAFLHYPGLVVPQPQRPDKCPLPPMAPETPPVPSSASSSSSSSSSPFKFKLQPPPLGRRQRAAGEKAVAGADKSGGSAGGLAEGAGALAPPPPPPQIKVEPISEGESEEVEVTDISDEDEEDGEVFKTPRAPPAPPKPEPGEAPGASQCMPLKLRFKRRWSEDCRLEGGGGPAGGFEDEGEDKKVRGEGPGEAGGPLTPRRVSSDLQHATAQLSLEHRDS
# Method in brief: as §1
# ETV3L = target: T9, ETV3L (Homo sapiens, UniProt Q6ZN32 1-361)
# T9 sequence: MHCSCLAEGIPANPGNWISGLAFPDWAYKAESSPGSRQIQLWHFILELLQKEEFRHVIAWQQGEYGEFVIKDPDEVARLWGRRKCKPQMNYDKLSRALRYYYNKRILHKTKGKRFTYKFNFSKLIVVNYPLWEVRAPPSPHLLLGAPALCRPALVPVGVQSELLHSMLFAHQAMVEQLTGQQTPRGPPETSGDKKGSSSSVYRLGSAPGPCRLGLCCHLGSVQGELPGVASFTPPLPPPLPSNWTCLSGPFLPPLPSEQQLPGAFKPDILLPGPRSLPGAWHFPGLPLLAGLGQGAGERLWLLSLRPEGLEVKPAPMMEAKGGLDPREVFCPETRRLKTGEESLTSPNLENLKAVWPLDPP
# Method in brief: as §1
# ETS2 = target: T10, ETS2 (Homo sapiens, UniProt P15036 1-469)
# T10 sequence: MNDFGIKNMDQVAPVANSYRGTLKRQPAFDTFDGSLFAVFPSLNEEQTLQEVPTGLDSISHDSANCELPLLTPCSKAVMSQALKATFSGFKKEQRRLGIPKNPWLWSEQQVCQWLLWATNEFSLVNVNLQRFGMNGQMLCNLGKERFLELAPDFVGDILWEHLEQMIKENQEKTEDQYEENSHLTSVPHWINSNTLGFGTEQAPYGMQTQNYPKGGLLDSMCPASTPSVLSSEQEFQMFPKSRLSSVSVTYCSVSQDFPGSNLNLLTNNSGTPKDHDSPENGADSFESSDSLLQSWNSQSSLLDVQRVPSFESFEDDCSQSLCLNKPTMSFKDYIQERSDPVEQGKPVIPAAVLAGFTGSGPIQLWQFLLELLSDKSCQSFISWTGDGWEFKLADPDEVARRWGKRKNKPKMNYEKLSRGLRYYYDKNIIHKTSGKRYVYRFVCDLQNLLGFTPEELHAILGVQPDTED
# Method in brief: as §1
# ETV7 = target: T11, ETV7 (Homo sapiens, UniProt Q9Y603 1-341)
# T11 sequence: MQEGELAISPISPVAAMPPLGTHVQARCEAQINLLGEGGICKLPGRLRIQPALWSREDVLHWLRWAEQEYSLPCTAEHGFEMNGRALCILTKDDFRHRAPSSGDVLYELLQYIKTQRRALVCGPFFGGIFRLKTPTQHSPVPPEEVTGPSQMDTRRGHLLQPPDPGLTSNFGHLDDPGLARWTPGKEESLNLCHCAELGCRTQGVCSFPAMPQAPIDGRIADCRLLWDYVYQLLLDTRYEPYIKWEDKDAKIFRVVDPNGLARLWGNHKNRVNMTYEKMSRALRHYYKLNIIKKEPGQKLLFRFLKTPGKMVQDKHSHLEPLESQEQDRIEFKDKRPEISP
# Method in brief: as §1
# ETV6 = ETV6 (Homo sapiens, UniProt P41212 1-452)
# Sequence of ETV6 (P41212 whole entry): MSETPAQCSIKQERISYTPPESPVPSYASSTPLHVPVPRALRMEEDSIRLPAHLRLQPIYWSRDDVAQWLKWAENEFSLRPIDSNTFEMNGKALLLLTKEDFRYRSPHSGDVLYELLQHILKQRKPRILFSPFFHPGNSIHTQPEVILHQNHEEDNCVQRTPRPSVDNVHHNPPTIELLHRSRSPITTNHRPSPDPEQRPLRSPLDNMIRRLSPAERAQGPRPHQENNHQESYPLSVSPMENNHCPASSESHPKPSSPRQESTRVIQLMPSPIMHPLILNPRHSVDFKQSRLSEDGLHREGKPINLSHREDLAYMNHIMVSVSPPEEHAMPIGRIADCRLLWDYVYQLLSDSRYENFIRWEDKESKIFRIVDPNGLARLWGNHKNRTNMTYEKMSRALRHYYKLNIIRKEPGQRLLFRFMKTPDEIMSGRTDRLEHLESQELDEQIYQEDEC
# Method in brief: as §1
sequence,measurement,setting,value
AGTATG,binding signal,FLI1,"1.05 fold enrichment (6-mer frequency, TF over GST control)"
same,binding signal,ELK1,"1.01 fold enrichment (6-mer frequency, TF over GST control)"
same,binding signal,GABPA,"1.03 fold enrichment (6-mer frequency, TF over GST control)"
same,binding signal,ERG,"1 fold enrichment (6-mer frequency, TF over GST control)"
same,binding signal,ELF1,"1.04 fold enrichment (6-mer frequency, TF over GST control)"
same,binding signal,EHF,"1.11 fold enrichment (6-mer frequency, TF over GST control)"
same,binding signal,SPI1,"1.08 fold enrichment (6-mer frequency, TF over GST control)"
same,binding signal,SPIB,"1.11 fold enrichment (6-mer frequency, TF over GST control)"
same,binding signal,FEV,"1.02 fold enrichment (6-mer frequency, TF over GST control)"
same,binding signal,ETV5,"1.02 fold enrichment (6-mer frequency, TF over GST control)"
same,binding signal,ELF4,"1.04 fold enrichment (6-mer frequency, TF over GST control)"
same,binding signal,ELF3,"1.08 fold enrichment (6-mer frequency, TF over GST control)"
same,binding signal,ETV1,"1.02 fold enrichment (6-mer frequency, TF over GST control)"
same,binding signal,ERF,"1.02 fold enrichment (6-mer frequency, TF over GST control)"
same,binding signal,ETV3L,"1.13 fold enrichment (6-mer frequency, TF over GST control)"
same,binding signal,ETS2,"1.09 fold enrichment (6-mer frequency, TF over GST control)"
same,binding signal,ETV7,"1.12 fold enrichment (6-mer frequency, TF over GST control)"
same,binding signal,ETV6,"1 fold enrichment (6-mer frequency, TF over GST control)"
